# Data reported in article PMC7862700, “An all-to-all approach to the identification of sequence-specific readers for epigenetic DNA modifications on cytosine”.
# Columns and labels:
# Test in all cases: DAPPL (digital affinity profiling via proximity ligation, sequencing); 10 mM Tris-HCl pH 7.5, 50 mM NaCl, 1 mM DTT, 4% glycerol, room temperature, 30 min; GST-TFs on glutathione beads, 16-mer random dsDNA library, 0.1% formaldehyde crosslink after washing; high values mean tight binding
# FLI1 = target: T1, FLI1 (Homo sapiens, UniProt Q01543 1-452); conditions: protein: recombinant; tags: N-terminal GST; dsDNA, one strand shown
# T1 sequence: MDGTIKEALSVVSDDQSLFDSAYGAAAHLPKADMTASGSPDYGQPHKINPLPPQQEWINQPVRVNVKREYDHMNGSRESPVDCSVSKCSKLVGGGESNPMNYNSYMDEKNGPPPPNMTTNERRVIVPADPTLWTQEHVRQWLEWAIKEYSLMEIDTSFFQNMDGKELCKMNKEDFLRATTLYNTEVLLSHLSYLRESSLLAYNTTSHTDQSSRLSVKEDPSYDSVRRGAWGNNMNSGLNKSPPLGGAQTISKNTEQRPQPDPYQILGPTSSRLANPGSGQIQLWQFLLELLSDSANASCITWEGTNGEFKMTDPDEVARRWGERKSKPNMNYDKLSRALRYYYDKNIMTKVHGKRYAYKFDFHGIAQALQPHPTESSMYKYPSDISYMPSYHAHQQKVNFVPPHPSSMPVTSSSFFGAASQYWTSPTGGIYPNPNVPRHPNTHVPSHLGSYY
# Procedure, shortened: (§1)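 Sequencing on an Illumina NextSeq500 followed washing, crosslinking with 0.1% formaldehyde, proximity ligation (BsaI/T4 ligase, 1 h, 37 °C) and PCR amplification of pools that had been incubated for 30 min at room temperature with 200 nmole of a random double-stranded 16-mer DNA library in Tris/NaCl/DTT/glycerol buffer. Each pool held DNA-barcoded human transcription factors, expressed in yeast as GST fusions and captured on glutathione beads, plus a tag-only sample. Binding signal is a hexamer's read frequency for a factor divided by its frequency in the tag-only sample.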
# ELK1 = target: T2, ELK1 (Homo sapiens, UniProt P19419 1-428); conditions: protein: recombinant; tags: N-terminal GST; dsDNA, one strand shown
# T2 sequence: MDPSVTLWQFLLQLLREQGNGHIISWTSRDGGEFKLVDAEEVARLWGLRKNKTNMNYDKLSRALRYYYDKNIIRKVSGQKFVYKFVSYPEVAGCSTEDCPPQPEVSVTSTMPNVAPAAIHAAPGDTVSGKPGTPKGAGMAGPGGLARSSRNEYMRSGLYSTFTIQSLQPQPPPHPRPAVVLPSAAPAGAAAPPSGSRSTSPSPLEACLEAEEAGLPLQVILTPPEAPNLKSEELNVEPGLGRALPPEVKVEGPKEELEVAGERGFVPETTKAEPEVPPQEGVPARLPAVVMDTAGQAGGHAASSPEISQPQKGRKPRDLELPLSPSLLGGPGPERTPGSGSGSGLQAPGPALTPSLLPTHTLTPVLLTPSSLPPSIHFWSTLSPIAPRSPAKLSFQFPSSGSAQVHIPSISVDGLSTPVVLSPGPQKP
# Procedure, shortened: as §1
# GABPA = target: T3, GABPA (Homo sapiens, UniProt Q06546 1-454); conditions: protein: recombinant; tags: N-terminal GST; dsDNA, one strand shown
# T3 sequence: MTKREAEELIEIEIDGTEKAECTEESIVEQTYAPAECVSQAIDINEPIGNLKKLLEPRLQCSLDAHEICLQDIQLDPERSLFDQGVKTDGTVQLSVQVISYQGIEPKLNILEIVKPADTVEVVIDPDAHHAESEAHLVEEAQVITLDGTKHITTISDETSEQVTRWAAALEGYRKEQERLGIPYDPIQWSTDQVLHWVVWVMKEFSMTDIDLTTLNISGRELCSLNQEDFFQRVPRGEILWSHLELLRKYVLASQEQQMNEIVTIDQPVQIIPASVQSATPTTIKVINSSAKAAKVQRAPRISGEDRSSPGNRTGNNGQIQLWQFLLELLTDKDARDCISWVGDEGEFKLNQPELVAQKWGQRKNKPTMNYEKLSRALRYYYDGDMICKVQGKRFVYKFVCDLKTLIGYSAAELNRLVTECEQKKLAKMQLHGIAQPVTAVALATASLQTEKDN
# Procedure, shortened: as §1
# ERG = target: T4, ERG (Homo sapiens, UniProt P11308 1-479); conditions: protein: recombinant; tags: N-terminal GST; dsDNA, one strand shown
# T4 sequence: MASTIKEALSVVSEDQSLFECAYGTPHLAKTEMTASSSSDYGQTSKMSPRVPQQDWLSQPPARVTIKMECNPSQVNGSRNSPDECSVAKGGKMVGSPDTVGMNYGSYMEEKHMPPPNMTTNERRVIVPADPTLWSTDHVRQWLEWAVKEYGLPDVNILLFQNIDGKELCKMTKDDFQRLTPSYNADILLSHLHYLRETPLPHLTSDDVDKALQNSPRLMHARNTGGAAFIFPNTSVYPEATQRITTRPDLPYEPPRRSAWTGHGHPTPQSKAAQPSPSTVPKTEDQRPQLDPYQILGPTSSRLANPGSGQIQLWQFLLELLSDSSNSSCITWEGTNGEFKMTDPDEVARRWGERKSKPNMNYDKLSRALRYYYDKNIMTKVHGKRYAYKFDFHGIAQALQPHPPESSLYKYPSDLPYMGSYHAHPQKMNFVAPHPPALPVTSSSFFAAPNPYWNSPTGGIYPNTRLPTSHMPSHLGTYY
# Procedure, shortened: as §1
# ELF1 = ELF1 (Homo sapiens, UniProt P32519 1-619); conditions: protein: recombinant; tags: N-terminal GST; dsDNA, one strand shown
# ELF1, sequence (P32519 whole entry): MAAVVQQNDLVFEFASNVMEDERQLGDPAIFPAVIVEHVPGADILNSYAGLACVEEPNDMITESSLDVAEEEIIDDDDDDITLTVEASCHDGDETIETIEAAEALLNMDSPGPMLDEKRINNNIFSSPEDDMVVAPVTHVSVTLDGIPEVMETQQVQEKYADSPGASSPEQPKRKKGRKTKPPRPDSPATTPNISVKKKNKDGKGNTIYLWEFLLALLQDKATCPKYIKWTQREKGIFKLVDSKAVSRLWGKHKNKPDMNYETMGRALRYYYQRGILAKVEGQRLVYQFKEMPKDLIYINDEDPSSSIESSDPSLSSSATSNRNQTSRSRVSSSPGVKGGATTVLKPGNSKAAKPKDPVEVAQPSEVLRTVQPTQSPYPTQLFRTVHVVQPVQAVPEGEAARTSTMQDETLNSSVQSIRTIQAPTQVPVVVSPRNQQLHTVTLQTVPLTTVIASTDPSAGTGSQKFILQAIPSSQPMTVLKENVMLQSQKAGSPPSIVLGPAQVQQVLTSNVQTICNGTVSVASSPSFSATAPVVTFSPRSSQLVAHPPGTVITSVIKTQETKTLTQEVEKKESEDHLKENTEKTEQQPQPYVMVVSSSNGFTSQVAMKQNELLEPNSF
# Procedure, shortened: as §1
# EHF = target: T5, EHF (Homo sapiens, UniProt Q9NZC4 1-300); conditions: protein: recombinant; tags: N-terminal GST; dsDNA, one strand shown
# T5 sequence: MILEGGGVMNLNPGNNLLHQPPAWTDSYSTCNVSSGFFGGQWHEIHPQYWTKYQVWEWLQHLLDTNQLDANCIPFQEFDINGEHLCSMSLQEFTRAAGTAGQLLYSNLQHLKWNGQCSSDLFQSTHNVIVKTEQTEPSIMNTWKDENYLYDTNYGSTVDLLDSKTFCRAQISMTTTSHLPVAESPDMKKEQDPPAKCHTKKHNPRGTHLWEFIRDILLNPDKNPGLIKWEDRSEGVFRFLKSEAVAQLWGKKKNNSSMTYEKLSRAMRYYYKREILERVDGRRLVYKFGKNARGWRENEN
# Procedure, shortened: as §1
# SPI1 = SPI1 (Homo sapiens, UniProt P17947 1-270); conditions: protein: recombinant; tags: N-terminal GST; dsDNA, one strand shown
# Procedure, shortened: as §1
# SPIB = SPIB (Homo sapiens, UniProt Q01892 1-262); conditions: protein: recombinant; tags: N-terminal GST; dsDNA, one strand shown
# SPIB, sequence (Q01892 whole entry): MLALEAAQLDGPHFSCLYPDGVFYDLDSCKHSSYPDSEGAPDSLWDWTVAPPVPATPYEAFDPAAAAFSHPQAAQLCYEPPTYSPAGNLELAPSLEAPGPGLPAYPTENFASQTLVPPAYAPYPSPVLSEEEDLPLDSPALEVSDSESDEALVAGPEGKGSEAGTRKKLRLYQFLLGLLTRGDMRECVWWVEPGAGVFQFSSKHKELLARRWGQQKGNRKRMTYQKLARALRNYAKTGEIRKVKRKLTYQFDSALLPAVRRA
# Procedure, shortened: as §1
# ELK3 = target: T6, ELK3 (Homo sapiens, UniProt P41970 1-407); conditions: protein: recombinant; tags: N-terminal GST; dsDNA, one strand shown
# T6 sequence: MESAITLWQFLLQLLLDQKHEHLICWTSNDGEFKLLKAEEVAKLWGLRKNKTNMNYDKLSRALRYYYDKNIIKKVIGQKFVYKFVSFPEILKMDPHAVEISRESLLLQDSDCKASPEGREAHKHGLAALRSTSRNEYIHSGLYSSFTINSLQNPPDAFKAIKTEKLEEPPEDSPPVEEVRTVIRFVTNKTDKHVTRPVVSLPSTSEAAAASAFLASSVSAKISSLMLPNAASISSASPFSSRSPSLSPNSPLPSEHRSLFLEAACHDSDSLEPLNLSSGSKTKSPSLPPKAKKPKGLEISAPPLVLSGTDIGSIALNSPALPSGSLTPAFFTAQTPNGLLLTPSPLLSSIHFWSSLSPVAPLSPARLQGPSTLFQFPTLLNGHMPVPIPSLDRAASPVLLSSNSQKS
# Procedure, shortened: as §1
# FEV = target: T7, FEV (Homo sapiens, UniProt Q99581 1-238); conditions: protein: recombinant; tags: N-terminal GST; dsDNA, one strand shown
# T7 sequence: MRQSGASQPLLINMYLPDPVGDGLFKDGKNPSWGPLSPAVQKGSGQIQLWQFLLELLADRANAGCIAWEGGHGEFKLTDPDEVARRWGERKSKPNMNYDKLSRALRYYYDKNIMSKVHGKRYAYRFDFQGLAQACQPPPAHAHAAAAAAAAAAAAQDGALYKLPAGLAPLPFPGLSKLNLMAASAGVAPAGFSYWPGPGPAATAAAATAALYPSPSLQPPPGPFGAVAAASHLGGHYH
# Procedure, shortened: as §1
# ETV5 = ETV5 (Homo sapiens, UniProt P41161 1-510); conditions: protein: recombinant; tags: N-terminal GST; dsDNA, one strand shown
# ETV5, sequence (P41161 whole entry): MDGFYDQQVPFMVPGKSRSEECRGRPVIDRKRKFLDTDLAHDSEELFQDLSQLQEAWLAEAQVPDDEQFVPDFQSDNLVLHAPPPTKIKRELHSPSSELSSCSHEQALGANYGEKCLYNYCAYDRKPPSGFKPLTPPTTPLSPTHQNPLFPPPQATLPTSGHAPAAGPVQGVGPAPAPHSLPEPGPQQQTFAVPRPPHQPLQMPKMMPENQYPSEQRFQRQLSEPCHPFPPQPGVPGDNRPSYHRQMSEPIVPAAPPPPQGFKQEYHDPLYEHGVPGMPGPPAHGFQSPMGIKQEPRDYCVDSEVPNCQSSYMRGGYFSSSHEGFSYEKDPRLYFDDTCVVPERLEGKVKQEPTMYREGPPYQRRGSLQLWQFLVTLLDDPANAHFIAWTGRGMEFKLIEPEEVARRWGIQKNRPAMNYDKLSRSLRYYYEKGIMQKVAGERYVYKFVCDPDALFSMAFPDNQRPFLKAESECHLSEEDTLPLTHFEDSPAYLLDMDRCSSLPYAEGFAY
# Procedure, shortened: as §1
# HSF1 = HSF1 (Homo sapiens, UniProt Q00613 1-529); conditions: protein: recombinant; tags: N-terminal GST; chain copies: 3; dsDNA, one strand shown
# HSF1, sequence (Q00613 whole entry): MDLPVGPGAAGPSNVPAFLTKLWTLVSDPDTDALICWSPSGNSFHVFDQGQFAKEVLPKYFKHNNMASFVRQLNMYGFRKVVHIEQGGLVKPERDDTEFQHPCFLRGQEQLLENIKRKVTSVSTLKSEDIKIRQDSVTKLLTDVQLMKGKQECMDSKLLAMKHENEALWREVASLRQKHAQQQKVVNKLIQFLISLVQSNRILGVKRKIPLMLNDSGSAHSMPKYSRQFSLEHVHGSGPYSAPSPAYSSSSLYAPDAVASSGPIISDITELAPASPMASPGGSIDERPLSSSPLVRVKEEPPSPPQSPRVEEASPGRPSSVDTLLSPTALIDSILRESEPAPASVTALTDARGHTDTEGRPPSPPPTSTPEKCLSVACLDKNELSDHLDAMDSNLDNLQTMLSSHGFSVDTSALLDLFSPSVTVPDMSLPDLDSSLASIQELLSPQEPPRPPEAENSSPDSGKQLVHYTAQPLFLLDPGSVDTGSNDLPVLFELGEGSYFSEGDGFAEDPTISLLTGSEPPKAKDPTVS
# Procedure, shortened: as §1
# SPIC = target: T8, SPIC (Homo sapiens, UniProt Q8N5J4 1-248); conditions: protein: recombinant; tags: N-terminal GST; dsDNA, one strand shown
# T8 sequence: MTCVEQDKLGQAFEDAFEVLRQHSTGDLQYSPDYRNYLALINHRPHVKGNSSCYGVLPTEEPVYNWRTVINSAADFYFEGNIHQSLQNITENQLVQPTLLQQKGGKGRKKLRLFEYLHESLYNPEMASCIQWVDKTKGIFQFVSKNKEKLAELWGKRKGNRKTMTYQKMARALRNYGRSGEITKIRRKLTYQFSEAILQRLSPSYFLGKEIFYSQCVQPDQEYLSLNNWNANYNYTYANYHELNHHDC
# Procedure, shortened: as §1
# ELF4 = ELF4 (Homo sapiens, UniProt Q99607 1-663); conditions: protein: recombinant; tags: N-terminal GST; dsDNA, one strand shown
# ELF4, sequence (Q99607 whole entry): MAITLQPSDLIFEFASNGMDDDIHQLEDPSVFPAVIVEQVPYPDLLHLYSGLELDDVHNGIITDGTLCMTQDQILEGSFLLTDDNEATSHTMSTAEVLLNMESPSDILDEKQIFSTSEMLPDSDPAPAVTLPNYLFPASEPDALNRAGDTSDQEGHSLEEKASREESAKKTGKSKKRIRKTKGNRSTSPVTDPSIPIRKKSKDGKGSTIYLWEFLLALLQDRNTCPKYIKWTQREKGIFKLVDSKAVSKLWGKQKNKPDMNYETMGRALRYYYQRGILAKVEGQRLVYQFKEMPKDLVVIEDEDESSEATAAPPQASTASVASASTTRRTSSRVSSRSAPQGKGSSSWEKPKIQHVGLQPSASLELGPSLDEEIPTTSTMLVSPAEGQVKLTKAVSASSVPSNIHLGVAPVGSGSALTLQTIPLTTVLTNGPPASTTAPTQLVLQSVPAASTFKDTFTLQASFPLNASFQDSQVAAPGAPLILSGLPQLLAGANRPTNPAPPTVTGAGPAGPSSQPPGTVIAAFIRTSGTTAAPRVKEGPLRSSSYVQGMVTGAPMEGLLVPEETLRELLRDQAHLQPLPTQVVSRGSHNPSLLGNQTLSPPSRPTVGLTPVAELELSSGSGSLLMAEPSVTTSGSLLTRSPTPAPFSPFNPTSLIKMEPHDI
# Procedure, shortened: as §1
# ELK4 = target: T9, ELK4 (Homo sapiens, UniProt P28324-2 1-405); conditions: protein: recombinant; tags: N-terminal GST; dsDNA, one strand shown
# T9 sequence: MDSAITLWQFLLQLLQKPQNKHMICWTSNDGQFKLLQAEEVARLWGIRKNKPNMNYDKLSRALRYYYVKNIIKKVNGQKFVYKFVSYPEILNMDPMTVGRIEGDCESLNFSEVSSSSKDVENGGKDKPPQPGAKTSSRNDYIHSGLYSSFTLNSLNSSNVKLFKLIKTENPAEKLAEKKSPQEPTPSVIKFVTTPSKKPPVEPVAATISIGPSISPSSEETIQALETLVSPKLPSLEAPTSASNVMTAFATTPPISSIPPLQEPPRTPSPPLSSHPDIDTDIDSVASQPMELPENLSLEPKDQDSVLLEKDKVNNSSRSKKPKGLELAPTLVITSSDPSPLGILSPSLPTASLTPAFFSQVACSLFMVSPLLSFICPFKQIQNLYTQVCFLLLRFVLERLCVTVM
# Procedure, shortened: as §1
# ETV2 = target: T10, ETV2 (Homo sapiens, UniProt O00321 1-342); conditions: protein: recombinant; tags: N-terminal GST; dsDNA, one strand shown
# T10 sequence: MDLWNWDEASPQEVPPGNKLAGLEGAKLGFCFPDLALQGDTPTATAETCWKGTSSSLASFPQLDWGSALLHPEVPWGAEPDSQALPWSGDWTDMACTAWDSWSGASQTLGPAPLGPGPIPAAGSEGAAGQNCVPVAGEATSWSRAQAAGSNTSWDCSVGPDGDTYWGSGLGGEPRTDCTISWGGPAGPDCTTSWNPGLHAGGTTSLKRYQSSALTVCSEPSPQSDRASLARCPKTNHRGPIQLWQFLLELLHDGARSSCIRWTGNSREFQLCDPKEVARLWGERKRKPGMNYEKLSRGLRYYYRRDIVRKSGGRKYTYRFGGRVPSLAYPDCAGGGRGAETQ
# Procedure, shortened: as §1
# ELF3 = target: T11, ELF3 (Homo sapiens, UniProt P78545 1-371); conditions: protein: recombinant; tags: N-terminal GST; dsDNA, one strand shown
# T11 sequence: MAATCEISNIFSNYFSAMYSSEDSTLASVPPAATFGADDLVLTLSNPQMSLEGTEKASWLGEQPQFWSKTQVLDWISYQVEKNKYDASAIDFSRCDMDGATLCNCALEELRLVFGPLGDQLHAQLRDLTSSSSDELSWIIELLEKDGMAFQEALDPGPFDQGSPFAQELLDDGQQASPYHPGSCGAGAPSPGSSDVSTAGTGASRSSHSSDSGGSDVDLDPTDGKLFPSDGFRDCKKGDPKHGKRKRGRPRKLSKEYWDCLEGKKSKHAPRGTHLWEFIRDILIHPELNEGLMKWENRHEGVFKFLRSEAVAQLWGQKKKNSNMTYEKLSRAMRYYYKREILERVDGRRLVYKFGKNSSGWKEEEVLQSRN
# Procedure, shortened: as §1
# CRX = CRX (Homo sapiens, UniProt O43186 1-299); conditions: protein: recombinant; tags: N-terminal GST; dsDNA, one strand shown
# CRX, sequence (O43186 whole entry): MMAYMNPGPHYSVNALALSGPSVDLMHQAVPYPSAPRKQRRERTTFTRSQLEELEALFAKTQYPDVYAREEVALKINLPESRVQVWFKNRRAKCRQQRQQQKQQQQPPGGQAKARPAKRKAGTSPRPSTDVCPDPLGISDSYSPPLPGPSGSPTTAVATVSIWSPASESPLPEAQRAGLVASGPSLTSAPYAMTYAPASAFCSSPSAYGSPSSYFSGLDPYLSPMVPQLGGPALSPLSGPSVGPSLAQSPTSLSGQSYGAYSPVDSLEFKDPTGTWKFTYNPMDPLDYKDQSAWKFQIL
# Procedure, shortened: as §1
# ETV1 = ETV1 (Homo sapiens, UniProt P50549 1-477); conditions: protein: recombinant; tags: N-terminal GST; dsDNA, one strand shown
# ETV1, sequence (P50549 whole entry): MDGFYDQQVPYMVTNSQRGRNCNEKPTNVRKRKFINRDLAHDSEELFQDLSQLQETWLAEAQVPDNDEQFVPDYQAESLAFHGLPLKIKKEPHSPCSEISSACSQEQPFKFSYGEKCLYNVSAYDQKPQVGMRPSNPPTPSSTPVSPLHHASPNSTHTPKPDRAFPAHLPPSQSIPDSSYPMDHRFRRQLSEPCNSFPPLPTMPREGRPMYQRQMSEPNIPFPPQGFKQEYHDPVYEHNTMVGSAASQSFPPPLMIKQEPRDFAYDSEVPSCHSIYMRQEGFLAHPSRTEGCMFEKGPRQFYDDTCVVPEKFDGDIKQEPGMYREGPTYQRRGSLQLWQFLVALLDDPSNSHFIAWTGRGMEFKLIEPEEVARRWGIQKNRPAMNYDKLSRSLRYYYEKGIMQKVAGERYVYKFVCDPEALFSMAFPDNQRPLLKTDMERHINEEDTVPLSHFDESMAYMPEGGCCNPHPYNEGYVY
# Procedure, shortened: as §1
sequence,measurement,setting,value
CTAGCT,binding signal,FLI1,"1.36 fold enrichment (6-mer frequency, TF over GST control)"
same,binding signal,ELK1,"1.37 fold enrichment (6-mer frequency, TF over GST control)"
same,binding signal,GABPA,"1.3 fold enrichment (6-mer frequency, TF over GST control)"
same,binding signal,ERG,"1.3 fold enrichment (6-mer frequency, TF over GST control)"
same,binding signal,ELF1,"1.31 fold enrichment (6-mer frequency, TF over GST control)"
same,binding signal,EHF,"1.29 fold enrichment (6-mer frequency, TF over GST control)"
same,binding signal,SPI1,"1.33 fold enrichment (6-mer frequency, TF over GST control)"
same,binding signal,SPIB,"1.34 fold enrichment (6-mer frequency, TF over GST control)"
same,binding signal,ELK3,"1.39 fold enrichment (6-mer frequency, TF over GST control)"
same,binding signal,FEV,"1.29 fold enrichment (6-mer frequency, TF over GST control)"
same,binding signal,ETV5,"1.31 fold enrichment (6-mer frequency, TF over GST control)"
same,binding signal,HSF1,"1.53 fold enrichment (6-mer frequency, TF over GST control)"
same,binding signal,SPIC,"1.59 fold enrichment (6-mer frequency, TF over GST control)"
same,binding signal,ELF4,"1.29 fold enrichment (6-mer frequency, TF over GST control)"
same,binding signal,ELK4,"1.35 fold enrichment (6-mer frequency, TF over GST control)"
same,binding signal,ETV2,"1.31 fold enrichment (6-mer frequency, TF over GST control)"
same,binding signal,ELF3,"1.07 fold enrichment (6-mer frequency, TF over GST control)"
same,binding signal,CRX,"1.31 fold enrichment (6-mer frequency, TF over GST control)"
same,binding signal,ETV1,"1.24 fold enrichment (6-mer frequency, TF over GST control)"
